Sampled rows, rich in hits. Any-hit rate of the full collection: about 14%.
HADH2 inhib: inhibitors of human HADH2 dehydrogenase | Q99714 | 73,000 compounds, 3.4% hits | Potency, µM (doses to about 57.1 µM), inactives show at the highest dose activity change, negative = inhibition, hits mostly inhibitors | recombinant HADH2, NADH fluorescence, beta-hydroxybutyryl-CoA | AID 886; further: potency means the concentration at half of the fitted maximal effect; on the % scale 0 is the no-effect control and ±100 the full control effect; nearly all actives have a fitted effect of over 60% in size
Target sequence (Q99714 whole entry, looked up, one chain of several): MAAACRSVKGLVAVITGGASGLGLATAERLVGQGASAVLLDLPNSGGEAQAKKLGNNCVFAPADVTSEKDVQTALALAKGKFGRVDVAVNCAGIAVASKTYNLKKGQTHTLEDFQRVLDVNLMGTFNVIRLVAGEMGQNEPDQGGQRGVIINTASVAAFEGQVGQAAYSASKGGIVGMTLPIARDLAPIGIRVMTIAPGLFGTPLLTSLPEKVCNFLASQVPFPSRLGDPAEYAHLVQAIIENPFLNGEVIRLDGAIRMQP
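NADH fluorescence (ex 360/em 450 nm) read every 30 s for 4 min; activity taken as last-minus-first time point difference. Enzyme 20 nM, NAD+ 1 mM, beta-hydroxybutyryl-CoA 90 uM, pH 9.0 Tris buffer.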
HSD17B inhib: blocks hydroxysteroid 17-beta dehydrogenase activity | Potency, µM (doses to about 57.1 µM), for the others: at the top dose activity change, negative = inhibition, usual class: inhibitors | recombinant HSD17B10, NADH fluorescence kinetic | 75,000 compounds, 7.6% hits;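 further: the protocol describes HADH2 (HSD17B10) and not the HSD17B4 of the title; potency means the concentration at half of the fitted maximal effect; on the % scale 0 is the no-effect control and ±100 the full control effect; nearly all actives have a fitted effect of over 70% in size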
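20 nM HADH2, pH 9.0 Tris/Tween; cpd preinc 15 min RT; start w/ 1 mM NAD+ + 90 uM b-hydroxybutyryl-CoA; kinetic fluor ex360/em450 q30s x 4 min; delta last-first.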
CRE-bla Fsk: CRE-bla signaling modulation under forskolin stimulation | CHO CRE-bla reporter (cAMP response element driving beta-lactamase), forskolin EC10, beta-lactamase ratio | Potency, µM (highest dose often 38.2 µM), without a hit: at the top dose activity change, negative = inhibition, most hits filed as activators | AID 662 | 71,000 compounds, 2.5% hits; active means well fitted activation curve with a large enough effect in the signal ratio, with a control signal flat, not every such curve was filed as active; inconclusive means small, poorly fitted or top-dose-only effect, or effect the other way, or a change in a side signal; the % refers to the signal ratio; further: potency means the concentration at half of the fitted maximal effect; % of control where 0% means no effect
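CRE-bla CHO cells stimulated with EC10 NKH 477 (water-soluble forskolin) and compound titrations, 3 h at 37C; beta-lactamase read with CCF4 after 2 h at room temperature. Activity from 460/530 nm emission ratio, AC50 values for positive or negative modulation.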
4MU fluor: compounds fluorescent in 4-MU spectral region; compound autofluorescence, 340/450 nm, 4-MU equivalents; hits give high values; max dye-equivalent concentration, M; 59,000 compounds, 11% hits; AID 589; in the data active means max dye-equivalent concentration above about 10 nM; inconclusive means mostly about 1.1 nM to 9.6 nM
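Intrinsic fluorescence at 340/450 nm (ex/em) was read after 15 min at room temperature in pH 8.0, 100 mM Tris. Each compound concentration expressed as 4-MU-equivalent concentration from a six-point 4-MU standard series on each plate.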
AID923: qHTS Assay for Allosteric/Competitive Inhibitors of Caspase-1: Spectroscopic Profiling in AFC Spectral Region. compound fluorescence, AFC spectral region (405/520 nm). Potency, µM (titrated, usually from 57.5 µM), without a hit: top-dose fluorescence increase, most hits filed as activators. 75,000 compounds, 1.1% hits. AID 923, 2007; further: potency means the concentration at half of the fitted maximal effect; 0% is about no effect
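Compound autofluorescence profiled at 405 nm ex/520 nm em during kinetic caspase 1 run (50 nM enzyme, 5 uM Ac-WEHD-AFC, HEPES pH 7.5, 10 mM DTT). Titration up to 57 uM; baseline from regression intercept, normalized to AFC standard curve.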
A350 fluor: A350 region autofluorescence | Compound autofluorescence, 340/450 nm, Alexa 350 dye-equivalents; hits give high values | max dye-equivalent concentration, M | 59,000 compounds, 11% hits; in the data active means max dye-equivalent concentration above about 10 nM; inconclusive means mostly about 1.1 nM to 9.6 nM
CHO via 24h: CHO cell toxicity at 24 h by ATP luminescence; AID 905; CRE-bla CHO viability, ATP luminescence, 24 h; activity, negative = viability loss, % at 46.1 µM; 120 tested, under 10 active; shares compounds with CRE-bla Fsk
CHO tox 40h: CHO cell toxicity at 40 h by ATP luminescence; 120 tested, under 10 active; shares compounds with CRE-bla Fsk; Potency, µM, for inactives: max response, actives largely listed as inhibitors; CRE-bla CHO viability, ATP luminescence, 40 h; AID 906
CRE-luc potent: boosts CRE luciferase signal in HEK293 cells; 120 compounds, 80% hits; Potency, µM (doses to about 38.3 µM), inactives show top-dose activity, positive = activation, actives largely listed as activators; HEK293 CRE-luc2P, NKH477 EC10 potentiation, luminescence, 4 h; shares compounds with CRE-bla Fsk; AID 907
Starred values were filed as active, the others as inactive; i = inactive; ? = inconclusive; / = not tested or not shown; [ ] = remark or other dose. Unless noted, the call rests on the fitted dose curve; in most records, active means well fitted curve in the direction sought with a large enough effect; inconclusive means small, poorly fitted or top-dose-only effect, or another doubt; inactive means no such curve, though single readings can be large; an effect the other way counts as inactive or inconclusive.

SMILES	HADH2 inhib	HSD17B inhib	CRE-bla Fsk	4MU fluor	AID923	A350 fluor	CHO via 24h	CHO tox 40h	CRE-luc potent
COc1ccc(-c2nnc3sc(COc4ccccc4)nn23)cc1	/	/	/	i	/	i	/	/	/
Cc1nn(-c2ccccc2)c2sc(C(=O)N(CC(=O)NC(C)(C)C)Cc3ccco3)cc12	-7%	-29%	18%	i	2%	i	?	?	13µM*
CCCc1nc2oc3c(NCc4ccccn4)ncnc3c2c2c1COC(C)(C)C2	?	13µM*	0.79µM*	i	-1%	i	-10	-16%	0.4µM*
Cc1nn2cc(-c3ccc(-c4ccccc4)cc3)nc2s1	-5%	?	5%	?	-2%	?	/	/	/
Cc1nn2c3c(cnc2c1-c1ccccc1)C(=O)CC(C)C3 (stereo unspecified)	6%	4%	3%	?	0%	?	/	/	/
COc1ccc(NC(=O)CCn2cccc2)cc1	0%	-4%	/	/	-2%	/	/	/	/
COc1ccc(C2c3c(oc4ccccc4c3=O)C(=O)N2CCN2CCOCC2)cc1OC (stereo unspecified)	8%	5%	17%	i	1%	i	-3	-7%	14µM*
CCCCCOC(=O)c1[nH]c2c(c1C)C(=O)CC(c1ccco1)C2 (stereo unspecified)	-3%	-14%	0.079µM*	/	0%	/	-22	-27%	-16%
CCOc1ccc(C2c3c(oc4ccccc4c3=O)C(=O)N2c2ccc(C)cn2)cc1OC (stereo unspecified)	-5%	0%	2µM*	/	1%	/	-9	-27%	10µM*
COC(=O)c1ccc(CSc2ccc3nnc(-c4ccc(OC)c(OC)c4)n3n2)o1	-7%	?	1.6µM*	i	-1%	i	-20	-28%	2µM*
COc1cc(C2c3c(oc4ccccc4c3=O)C(=O)N2CCN2CCOCC2)cc(OC)c1OC (stereo unspecified)	0%	-1%	5%	i	-3%	i	/	/	/
C=CCNc1nc(Nc2ccc(OC)cc2OC)nc(OCC)n1	8%	-4%	5µM*	i	4%	i	-1	-11%	10µM*
Cn1c(=O)c2c(SCC(=O)NCC3CCCO3)nc(-c3cccs3)nc2n(C)c1=O (stereo unspecified)	-7%	?	12%	/	-2%	/	/	/	/
O=S(=O)(c1ccc2c(c1)OCCO2)N1CCC(O)(c2ccc(Cl)cc2)CC1	3%	22%	1%	i	2%	i	-2	-6%	?
O=C(Cc1ccccc1)Nc1nc2ccc(Cl)cc2c2nc(-c3ccco3)nn12	-11%	4µM*	?	/	3%	/	-8	-12%	?
CN(C)c1nc(N(C)C)nc(N(C)C)n1	?	-1%	6%[17.1 µM]	i	1%	i	3	-3%	?
CCCn1c(/N=C/c2cc(OC)ccc2O)nc2ccccc21	8%	13%	-11%	i	2%	?	/	/	/
